Here are results for nine compounds from PubChem BioAssay (Tox21).

Values without a mark were called inactive. Records with an inconclusive call do not appear. Calls of active or inactive are those of the source. Unless noted, calls come from the whole dose curve; as a rule, active = well fitted curve in the direction sought with a large enough effect in the repeat runs; inconclusive = weak or mixed curves; inactive = no such curve, though single readings can be large; an effect the other way counts as inactive or inconclusive.

Test [1] can be described thus: A CellTox Green Cytotoxicity Assay to monitor cytotoxicity in HEK293 cells - 32 hour (AID 1224881). Note: nearly all actives have a fitted effect of over 40% in size. Note: potency is the fitted concentration of half-maximal effect. In short, it runs like this:
(§1)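 Nonlytic real-time cytotoxicity: HEK293 + CellTox Green reagent plated, 5 h preincubation, pintool compound addition (23 nL in DMSO), 37 C for 40 h, fluorescence measured at successive time points.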

Test [2] is described as follows: A CellTox Green Cytotoxicity Assay to monitor cytotoxicity in HepG2 cells - 0 hour (AID 1224882). Note: nearly all actives have a fitted effect of over 35% in size. The method in brief: (§2)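 Read-out is fluorescence of a cyanine dye excluded from live cells that stains DNA of dead HepG2 cells, with signal proportional to cytotoxicity. Plates were read at 0, 8, 16, 24, 32 and 40 h after compound addition.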
The nature of test [3]: A CellTox Green Cytotoxicity Assay to monitor cytotoxicity in HepG2 cells - 32 hour (AID 1224883). Note: nearly all actives have a fitted effect of over 50% in size. The method in brief:
as §2

The nature of test [4]: qHTS RealTime-Glo MT Cell Viability Assay in HepG2 cells - 16 hour (AID 1224885). Note: nearly all actives have a fitted effect of over 50% in size. In short, it runs like this:
(§3)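 Viability was tracked continuously by NanoLuc luminescence from prosubstrate reduced by living HepG2 cells, at successive time points over 40 h of compound exposure. Cells with reagent were preincubated 5 h at 37 °C before compound addition.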
(In general: Quantitative high-throughput screening tests each substance at several concentrations.)

Test [5] in a line: qHTS RealTime-Glo MT Cell Viability Assay in HEK293 cells - 24 hour (AID 1224886). Note: top concentration of the series differs between compounds; nearly all actives have a fitted effect of over 50% in size. In short, it runs like this: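 Viability tracked continuously by luminescence as live cells reduce a prosubstrate for NanoLuc; HEK293 cells preincubated 5 h, compound-treated at 37 C, and read at 0, 8, 16, 24, 32 and 40 h.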
Test [6] is described as follows: A CellTox Green Cytotoxicity Assay to monitor cytotoxicity in HEK293 cells - 16 hour (AID 1224888). Note: nearly all actives have a fitted effect of over 35% in size. In short, it runs like this:
as §1

A short description of test [7]: qHTS RealTime-Glo MT Cell Viability Assay in HepG2 cells - 0 hour (AID 1224889). Note: nearly all actives have a fitted effect of over 50% in size. The method in brief: as §3
The nature of test [8]: A CellTox Green Cytotoxicity Assay to monitor cytotoxicity in HepG2 cells - 8 hour (AID 1224890). Note: nearly all actives have a fitted effect of over 45% in size. In short, it runs like this: as §2
A short description of test [9]: qHTS assay to identify small molecule antagonists of the estrogen receptor alpha (ER-alpha) signaling pathway using the BG1 cell line in the presence of 0.1 nM 17-beta-estradiol - cell viability counter screen (AID 1259241). Note: nearly all actives have a fitted effect of over 40% in size. The method in brief:
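Live-cell protease activity (CellTiter-Fluor fluorescence, 30 min) was read in the same wells after VM7Luc4E2 cells had been exposed to compounds with 0.1 nM 17beta-estradiol for 22 hr at 37C.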

The nature of test [10]: qHTS assay to identify small molecule antagonists of the androgen receptor (AR) signaling pathway using the MDA cell line in the presence of 0.5 nM R1881 - cell viability counter screen (AID 1259242). Note: nearly all actives have a fitted effect of over 45% in size. In short, it runs like this:
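Counter screen for cytotoxicity run in the same wells as the AR antagonist reporter screen: MDA-kb2 cells were treated 16 hr with test compounds and 0.5 nM R1881, then live-cell protease activity was measured by fluorescence.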

Test [11] has as its target Estrogen receptor (Homo sapiens) (UniProt P03372). Description: qHTS assay to identify small molecule antagonists of the estrogen receptor alpha (ER-alpha) signaling pathway using the BG1 cell line in the presence of 0.1 nM 17-beta-estradiol (AID 1259244). Note: nearly all actives have a fitted effect of over 50% in size. The method in brief: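 Cells: VM7Luc4E2, endogenous ER-alpha, 4x ERE-luc stable. Pre-culture 5 d, phenol red-free, charcoal-stripped FBS. Plated 24 h, compound + E2 0.1 nM final, 22 h 37C/5% CO2. Readout ONE-Glo luminescence.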

A short description of test [12]: qHTS assay to identify small molecule HDAC inhibitors (AID 1259364). Note: top concentration of the series differs between compounds; nearly all actives have a fitted effect of over 45% in size. The method in brief: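 Luminescence from a cell-permeant luminogenic class I/II HDAC substrate reports endogenous deacetylase activity in intact HCT-116 cells treated with compounds for 2 h.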
Test [13] can be described thus: qHTS assay to identify small molecule HDAC inhibitors - cell viability counter screen (AID 1259365). In short, it runs like this:
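HCT-116 (wild type), 1,500 cells/well, overnight 37C/5% CO2; compound in DMSO 2hr; CellTiter-Glo 30min RT; luminescence read.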

Test [14] can be described thus: qHTS assay to identify small molecule agonists of the sonic hedgehog signaling (Shh) pathway - cell viability counter screen (AID 1259366). Note: nearly all actives have a fitted effect of over 50% in size. In short, it runs like this:
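CellTiter-Fluor fluorescence read-out, 1 hr at 37C, added after 23hr compound exposure. Cells: 3T3 Gli1-Luc, an NIH/3T3 clone with stably integrated Gli1-Luc reporter, plated 4hr before compound.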

The nature of test [15]: qHTS assay to identify small molecule antagonists of the sonic hedgehog signaling (Shh) pathway - cell viability counter screen (AID 1259367). Note: nearly all actives have a fitted effect of over 55% in size. Note: potency is the fitted concentration of half-maximal effect. The method in brief:
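Using CellTiter-Fluor, viability of Gli1-Luc reporter 3T3 cells is read by fluorescence in the wells used for the Shh luciferase assay. Treatment lasts 23 hr with conditioned medium, then reagent 1 hr at 37C.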

Test [16] in a line: qHTS assay to identify small molecule agonists of the sonic hedgehog signaling (Shh) pathway (AID 1259368; calls by dose curve;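 note: NIH/3T3-derived 3T3Gli1-Luc cells carrying a stable Gli1-driven firefly luciferase reporter; series mostly up to about 92 µM; nearly all actives have a fitted effect of over 15% in size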). In short, it runs like this:
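3T3Gli1-Luc (NIH/3T3 clone, stable Gli1-Luc); 4 hr pre-incubation, then cpd in DMSO 24 hr, 37 C/5% CO2; luciferase reagent 30 min RT; luminescence.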

Test [17] in a line: A CellTox Green Cytotoxicity Assay to monitor cytotoxicity in HEK293 cells - 8 hour (AID 1224884). Note: nearly all actives have a fitted effect of over 35% in size. In short, it runs like this: as §1
A short description of test [18]: qHTS RealTime-Glo MT Cell Viability Assay in HEK293 cells - 8 hour (AID 1224887). The method in brief:
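Cells were seeded together with NanoLuc luciferase and a prosubstrate that viable cells reduce to a luciferase substrate. After a 5 h incubation at 37 C/5% CO2, compounds were added and luminescence was measured repeatedly during 40 h of treatment.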

The target of test [19] is Androgen receptor (Homo sapiens) (UniProt P10275). The experiment in a line: qHTS assay to identify small molecule antagonists of the androgen receptor (AR) signaling pathway using the MDA cell line in the presence of 0.5 nM R1881 (AID 1259243). Note: nearly all actives have a fitted effect of over 50% in size. In short, it runs like this:
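Luciferase luminescence is the read-out: compounds are tested for suppressing 0.5 nM R1881-driven MMTV reporter activity in MDA-kb2 cells after 16 hr at 37C.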

The nature of test [20]: qHTS assay to identify small molecule phospholipidosis (PLD) inducers (AID 1259344; active = well fitted curve in the direction sought with a large enough effect; an effect the other way counts as inactive or inconclusive). In short, it runs like this:
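Fluorescent phospholipid staining (LipidTOX Red) measured by automated microscopy in fixed HepG2 cells after 24 h treatment; nuclei counterstained with Hoechst 33342; amiodarone as reference inducer.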

Estrogen receptor (Homo sapiens), sequence (P03372 whole entry, looked up): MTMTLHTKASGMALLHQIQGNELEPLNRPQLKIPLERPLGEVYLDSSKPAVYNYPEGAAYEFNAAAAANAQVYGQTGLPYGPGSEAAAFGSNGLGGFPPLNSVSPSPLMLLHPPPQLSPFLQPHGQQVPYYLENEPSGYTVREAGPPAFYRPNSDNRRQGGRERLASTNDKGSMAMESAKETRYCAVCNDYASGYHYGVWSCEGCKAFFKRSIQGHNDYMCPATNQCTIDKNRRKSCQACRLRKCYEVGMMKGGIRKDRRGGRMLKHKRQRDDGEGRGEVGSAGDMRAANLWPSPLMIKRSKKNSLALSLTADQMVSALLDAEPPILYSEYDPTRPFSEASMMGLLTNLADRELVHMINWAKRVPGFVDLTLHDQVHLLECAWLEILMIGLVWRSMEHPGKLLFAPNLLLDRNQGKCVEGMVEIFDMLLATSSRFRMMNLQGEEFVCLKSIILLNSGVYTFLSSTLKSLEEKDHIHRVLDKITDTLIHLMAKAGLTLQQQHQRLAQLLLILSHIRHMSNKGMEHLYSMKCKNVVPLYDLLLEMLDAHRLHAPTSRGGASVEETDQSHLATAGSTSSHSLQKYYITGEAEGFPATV
Androgen receptor (Homo sapiens), sequence (P10275 whole entry, looked up): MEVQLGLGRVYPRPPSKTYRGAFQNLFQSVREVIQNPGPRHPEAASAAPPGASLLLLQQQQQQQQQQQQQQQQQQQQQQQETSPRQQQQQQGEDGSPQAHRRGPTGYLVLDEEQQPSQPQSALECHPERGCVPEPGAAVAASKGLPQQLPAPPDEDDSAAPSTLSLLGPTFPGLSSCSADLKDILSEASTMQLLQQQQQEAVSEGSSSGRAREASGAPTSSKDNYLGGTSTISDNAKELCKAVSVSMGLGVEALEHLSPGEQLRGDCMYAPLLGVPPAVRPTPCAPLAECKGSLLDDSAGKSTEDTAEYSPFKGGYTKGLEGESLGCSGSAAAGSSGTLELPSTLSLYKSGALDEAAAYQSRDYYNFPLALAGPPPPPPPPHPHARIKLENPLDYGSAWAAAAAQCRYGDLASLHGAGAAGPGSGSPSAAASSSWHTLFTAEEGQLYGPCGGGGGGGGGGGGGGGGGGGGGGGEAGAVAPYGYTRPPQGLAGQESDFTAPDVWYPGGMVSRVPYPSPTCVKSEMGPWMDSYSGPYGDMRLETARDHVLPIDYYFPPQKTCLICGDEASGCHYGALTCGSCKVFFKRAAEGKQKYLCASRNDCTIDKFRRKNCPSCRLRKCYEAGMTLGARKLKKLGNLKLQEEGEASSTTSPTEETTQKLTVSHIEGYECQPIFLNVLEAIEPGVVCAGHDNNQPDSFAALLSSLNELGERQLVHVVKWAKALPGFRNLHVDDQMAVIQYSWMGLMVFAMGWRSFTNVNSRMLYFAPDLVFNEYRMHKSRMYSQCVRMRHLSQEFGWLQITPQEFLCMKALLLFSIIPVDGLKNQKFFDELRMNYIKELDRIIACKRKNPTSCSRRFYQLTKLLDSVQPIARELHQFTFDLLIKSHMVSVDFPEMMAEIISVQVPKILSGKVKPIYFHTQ

In the case of `CN=CNc1ccc(C)cc1C`, the Potency result in test [1], in test [3], in test [4], in test [5], in [6] and in [8] was “inactive” each time. In addition, the Potency entry in [10], in test [11], in test [12], in [14] and in test [15] was “inactive” each time. In addition, the result in [2], in test [7], in [9], in [13] and in [16] was inactive.

Take `CCC(=O)OC1(c2ccccc2)CCN(C)CC1`: the Potency result in [1], in test [3], in [17], in [4], in test [5] and in [18] was “inactive” in each case. The Potency entry in [6], in test [8], in test [10], in test [12], in [14] and in test [15] was “inactive” throughout. Moreover, the compound was classed as inactive in [7], in test [9], in test [13] and in test [16].

Take `N#CC(Br)(Br)C(N)=O`: the Potency entry in test [1], in [17], in [4], in test [5], in test [18] and in test [8] was “inactive” throughout. For the same compound, the Potency entry in test [10], in [12] and in [14] was “inactive” in each case. Moreover, the compound was classed as inactive in test [2], in [7], in test [9], in [13] and in [16]. The Potency in test [15] was 54.5 µM (active).

Turning to `CCC1(c2ccccc2)C(=O)N(COC)C(=O)N(COC)C1=O`, the Potency entry in [1], in [3], in [17], in test [5], in test [6] and in test [8] was “inactive” throughout. Further, the Potency result in test [10], in test [19], in test [20], in [12], in test [14] and in [15] was “inactive” throughout. Moreover, the compound was called inactive in test [7], in [9], in test [13] and in [16].

For `O=c1[nH]c2ccccc2n1C1CCNCC1`, the Potency result in [1], in test [3], in test [17], in [4], in [5] and in test [6] was “inactive” each time. Besides, the Potency result in test [8], in test [10], in [19], in [11], in test [12] and in test [14] was “inactive” each time. Moreover, the Potency entry in [15] was “inactive”. Further, the result in test [7], in [9] and in [13] was inactive.

As for `C/C=C/CC#N`, the compound was classed as inactive in test [2], in test [7], in test [9] and in test [13]. Besides, the Potency result in test [3], in test [4], in test [5], in test [18], in test [8] and in test [10] was “inactive” in each case. For the same compound, the Potency entry in test [11], in [12], in [14] and in test [15] was “inactive” in each case.

Take `CCCC(C)(COC(N)=O)COC(N)=O`: the Potency entry in [1], in [3], in [4], in test [5], in test [18] and in test [8] was “inactive” each time. Further, the Potency result in test [10], in test [20], in [12], in [14] and in [15] was “inactive” throughout. Further, the compound was called inactive in [7], in test [9], in [13] and in [16].

Take `Clc1ccc(C(Cl)(Cl)Cl)cn1`: the Potency in test [1] is 34.7 µM (active). The Potency entry in [3], in test [4], in [5], in test [8], in test [10] and in test [19] was “inactive” each time. For the same compound, the Potency entry in test [11], in [12], in test [14] and in test [15] was “inactive” each time. Further, the compound was classed as inactive in test [7], in test [9], in test [13] and in test [16].

For `CCC(C(N)=O)N1CCCC1=O` (centres undefined), the Potency result in test [1], in [3], in [17], in test [5], in test [18] and in [6] was “inactive” in each case. Further, the Potency result in test [8], in test [10], in test [11], in test [12], in test [14] and in test [15] was “inactive” each time. The result in test [7], in [9], in [13] and in test [16] was inactive.
